High-throughput results as filed in PubChem.
mcGAS inh – inhibitors of mouse cGAS. hit rate 0.15% among 160,000. Q8C6L5. recombinant cGAS, Kinase-Glo ATP depletion luminescence. inhibition, % at 12.5 µM;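 note: 0% = negative control wells and 100% = reference inhibitor with no enzyme activity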
NPYLR7 agonist – activates Aedes aegypti NPYLR7 receptor; AID 1259423; activation, % at 10 µM; HEK293T NPYLR7/Galpha15, GCaMP6s calcium fluorescence; hit rate 0.15% among 270,000; in the data active = activation above about 40%;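 note: 0% = vehicle and 100% = reference agonist at the receptor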
hcGAS inh – blocks human cGAS activity; Q8N884; recombinant h-cGAS, ATP depletion, Kinase-Glo luminescence; inhibition, % at 12.5 µM; hit rate 0.081% among 290,000; AID 1259398;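 note: 0% = vehicle reaction and 100% = reaction without DNA for no activity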
Target sequence (Q8N884 whole entry, looked up): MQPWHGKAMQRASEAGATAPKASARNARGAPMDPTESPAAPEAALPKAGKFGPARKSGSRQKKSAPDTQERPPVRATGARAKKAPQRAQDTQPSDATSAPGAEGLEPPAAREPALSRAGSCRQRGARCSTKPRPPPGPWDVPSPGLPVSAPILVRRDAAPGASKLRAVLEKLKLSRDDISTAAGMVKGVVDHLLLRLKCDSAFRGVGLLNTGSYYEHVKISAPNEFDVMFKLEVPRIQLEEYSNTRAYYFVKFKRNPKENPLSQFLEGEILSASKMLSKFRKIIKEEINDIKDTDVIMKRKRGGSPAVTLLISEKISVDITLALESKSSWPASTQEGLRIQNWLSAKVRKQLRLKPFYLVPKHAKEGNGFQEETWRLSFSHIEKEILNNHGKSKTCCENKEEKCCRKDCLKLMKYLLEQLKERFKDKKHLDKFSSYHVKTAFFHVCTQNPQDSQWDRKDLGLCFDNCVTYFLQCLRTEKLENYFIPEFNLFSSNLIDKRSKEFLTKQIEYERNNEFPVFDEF
An asterisk follows results filed as active; nt = no result shown; ! = not confirmed by another sample. Compounds with a hit are over-represented: about 0.28% of the library has one in this group of screens. Cut-off read from the data, not from the text of the source, unless noted: active = inhibition above about 40%; inactive = the rest.

SMILES	mcGAS inh	NPYLR7 agonist	hcGAS inh
Cc1ccc2nc(CN(C)Cc3cn[nH]c3C(=O)O)[nH]c2c1	nt	17	-7
N#CC1C(=N)Oc2cc(N)ccc2C1c1c(Cl)cccc1Cl (stereo unspecified)	9	160*	-5
N#Cc1ccccc1N=Nc1c(-c2ccc([N+](=O)[O-])cc2)[nH]n(-c2ccccc2)c1=O	-8	-4	-17
O=C(COC(=O)C=Cc1ccco1)COC(=O)C=Cc1ccco1	nt	-15	16
NC(=S)N/N=c1\oc2cc(O)ccc2cc1-c1nc2ccccc2[nH]1	nt	67*	1
CC(C)N1C(=O)SC(=Cc2ccc(N3CCCCC3)o2)C1=O	-6	10	-6
Nc1nnc(-c2ccccc2)o1	nt	-5	-5
COc1ccc(OCC(O)CN(CCC(C)C)Cc2cccc(OC)c2)cc1 (stereo unspecified)	79*	25	-1
CCc1nc2n(n1)C(=O)C(C(c1cccc(OC)c1)N1CC(C)OC(C)C1)S2 (stereo unspecified)	-7	-6	-6
COc1cc(C=C(C#N)C(=O)OC(C)C)cc(Cl)c1O	nt	83*	-4
CCC(=O)C(C#N)c1nnc(-c2ccccc2)s1 (stereo unspecified)	nt	8	56*
O=C(Nc1nnc(SCc2cc(F)cc(F)c2)s1)C1CC1	2	-3	2
Oc1cccc2ccc(Nc3ccccn3)nc12	6	-14	57*
CCc1nnc(NC(=O)c2cc(C)no2)s1	46*	12	16
Cc1cccc(-c2nc(C)c(C)c(N3CCN(C(=O)Nc4ccc(C(C)C)cc4)CC3)n2)c1	-4	18	-7
COc1ccc(NCc2cc(OC)c3c(c2)OCCO3)cn1	-6	3	-6
CN1C=CC(=C/C=C2/C=Nc3ccccc32)C=C1	-2	54*	1
C[C@@H](NC(=O)CN1Cc2ccc(N3CCOCC3)nc2C1=O)c1ccccc1	-6	61*	-5
CC(C)NC(=O)C(C#N)=Cc1ccc(O)cc1	2	4	7
CC(C)c1nnc(SCC(N)=O)n1Cc1ccco1	-8	0	-6
CC(C(=O)O)n1c(O)c(C=C2C=Nc3ccccc32)sc1=S (stereo unspecified)	-5	75*	1
CC(C)Oc1ccc(C(=O)N2CCn3c(nnc3C(N)=O)C2)cc1	nt	7	-5
CCc1cc2c(ncn3cnnc23)s1	-6	-2	-5
COc1cc(C=C(C#N)S(=O)(=O)c2cc(Br)ccc2Br)cc(OC)c1	nt	10	-5
O=C(O)CCCN1C(=O)/C(=C\c2ccc(O)cc2)SC1=S	-1	61	-4
SMILES	mcGAS inh	NPYLR7 agonist	hcGAS inh
O=c1cc(-c2ccccc2)oc2c(O)c(O)ccc12	nt	-1	72*
COc1cccc2c1C(=O)c1c(O)c3c(c(O)c1C2=O)C[C@@](O)(C(=O)CO)C[C@@H]3OC1C[C@H](N)[C@H](O)[C@H](C)O1 (stereo partly specified)	nt	nt	57*
Cc1oc(-c2cccc(NC(=O)CC(C)C)c2)nc1CNC(=O)Cc1cc(F)cc(F)c1	-8	56*	-7
CCN1CCN(c2ccc(C(=O)C=Cc3ccc(O)c(OC)c3)cc2F)CC1	nt	93*	-8
CN(C)c1ccc(NC(=O)c2cccc(F)c2)cc1CN(Cc1ccc(F)cc1)S(C)(=O)=O	-5	nt	-7
Cc1ccc2oc(-c3ccc(N)cc3)nc2c1	-5	-5	-2
CC(C)Oc1nc(-c2ccco2)n(-c2ccc(N)cc2)n1	nt	-1	-5
C=CCCOC(=O)N1CC(=O)N(Cc2c(OC)cccc2OC)CC(O)C1 (stereo unspecified)	-6	7	4
O=C(c1cccc(Cl)c1)N1CCc2ccccc2C1c1ccc(F)cc1 (stereo unspecified)	-3	23	-9
NC(=NC1C2CC3CC(C2)CC1C3)Nc1ccc(I)cc1 (stereo unspecified)	nt	43*	-3
O=C(NCCCN1CCOCC1)C(C1CCCC1)N1CCN(C(=O)CCc2ccccc2)CC1 (stereo unspecified)	-5	-3	-6
CCn1cc(NC(=O)NCCSc2c[nH]c3ccccc23)c2ccccc21	nt	17	-2
O=C(NCCSc1ccc(Cl)cc1)c1ccc2c(=O)n3c(nc2c1)CCC3	nt	82*	4
Cc1nc2ccc(N)cc2s1	1	1	5
COc1ccc(/C=C2\N=C(c3cncc(Br)c3)OC2=O)c(OC)c1OC	-4	2	-2
N#Cc1cc(C(=O)c2cc(Br)ccc2O)cn(-c2ccccc2Cl)c1=O	nt	42	-5
CC(C)(C)c1cnc(CSc2cnc(NC(=O)C3CCNCC3)s2)o1	-11	60*	-4
NC(=NCCCCCCN=C(N)N=C(N)Nc1ccc(Cl)cc1)N=C(N)Nc1ccc(Cl)cc1	-4	70*!	-4
COc1cc(CNC(=O)CC2CC3CCC2C3)ccc1OCc1ccncc1 (stereo unspecified)	nt	10	-8
CN(C)c1cccc(C(NC(=O)CCCCCNC(=O)OCc2ccccc2)c2ccc(S(C)(=O)=O)cc2)c1 (stereo unspecified)	-6	-5	-12
Cc1ccc(-c2ccnc3c(C(=O)O)cnn23)o1	nt	20	-7
